Reference: PMC13541613, “GHT-SELEX demonstrates unexpectedly high intrinsic sequence specificity and complex DNA binding of many human transcription factors”

Assays:
Assay in all cases: HT-SELEX; 20 mM HEPES pH 7, 140 mM KCl, 5 mM NaCl, 1 mM K2HPO4, 2 mM MgSO4, 100 uM EGTA, ZnSO4, 0.1% Tween20; room temperature, 1 h; high values mean tight binding
Conditions in all cases: protein: ivt; tags: eGFP (N-terminal); dsDNA, one strand shown
[1] = target: ZNF721 full-length (Homo sapiens, UniProt Q8TF20-2 1-923)
Chain of ZNF721 full-length (Q8TF20 other isoform, or with tags, fused parts or gaps): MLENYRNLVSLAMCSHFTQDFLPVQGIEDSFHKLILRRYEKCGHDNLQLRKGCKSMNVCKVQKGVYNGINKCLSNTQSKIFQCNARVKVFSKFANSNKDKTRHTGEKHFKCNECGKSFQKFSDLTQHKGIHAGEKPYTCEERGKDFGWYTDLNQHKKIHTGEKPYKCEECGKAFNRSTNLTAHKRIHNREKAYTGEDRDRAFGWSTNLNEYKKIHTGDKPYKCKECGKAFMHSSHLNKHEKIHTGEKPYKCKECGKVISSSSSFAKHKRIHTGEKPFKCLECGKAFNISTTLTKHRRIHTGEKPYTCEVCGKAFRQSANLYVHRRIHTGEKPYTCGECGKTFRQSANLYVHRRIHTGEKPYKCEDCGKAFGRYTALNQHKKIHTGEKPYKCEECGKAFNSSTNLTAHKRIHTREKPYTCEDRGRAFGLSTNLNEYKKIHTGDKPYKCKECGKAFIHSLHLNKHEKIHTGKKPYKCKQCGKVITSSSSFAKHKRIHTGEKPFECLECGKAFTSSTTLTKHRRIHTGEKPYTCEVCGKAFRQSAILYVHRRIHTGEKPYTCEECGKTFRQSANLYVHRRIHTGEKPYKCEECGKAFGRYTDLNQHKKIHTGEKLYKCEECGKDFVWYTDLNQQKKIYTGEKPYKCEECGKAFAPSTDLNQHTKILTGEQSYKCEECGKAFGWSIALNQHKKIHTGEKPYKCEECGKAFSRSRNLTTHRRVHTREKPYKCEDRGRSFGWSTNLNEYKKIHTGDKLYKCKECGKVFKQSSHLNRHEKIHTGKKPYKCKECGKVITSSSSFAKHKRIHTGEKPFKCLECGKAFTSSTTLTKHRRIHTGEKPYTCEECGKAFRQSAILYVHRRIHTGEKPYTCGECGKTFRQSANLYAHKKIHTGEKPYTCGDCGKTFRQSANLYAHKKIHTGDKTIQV
In short: (§1)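 Bead-immobilised tagged transcription factor (full-length or DNA-binding-domain fragment), made in HEK293 lysate or cell-free extract, was incubated with a randomized 40-base DNA library. Binding was for 1 h at room temperature in HEPES/KCl low-stringency buffer with Tween20. After washing and heat elution, bound DNA was PCR-amplified over successive cycles and Illumina-sequenced (~3 million 60 bp reads per sample). Binding signal is a relative k-mer count in selected reads; higher means tighter binding.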

[2] = target: ZNF721 DBD1 (Homo sapiens, UniProt Q8TF20-2 29-461)
Chain of ZNF721 DBD1 (Q8TF20 17-449): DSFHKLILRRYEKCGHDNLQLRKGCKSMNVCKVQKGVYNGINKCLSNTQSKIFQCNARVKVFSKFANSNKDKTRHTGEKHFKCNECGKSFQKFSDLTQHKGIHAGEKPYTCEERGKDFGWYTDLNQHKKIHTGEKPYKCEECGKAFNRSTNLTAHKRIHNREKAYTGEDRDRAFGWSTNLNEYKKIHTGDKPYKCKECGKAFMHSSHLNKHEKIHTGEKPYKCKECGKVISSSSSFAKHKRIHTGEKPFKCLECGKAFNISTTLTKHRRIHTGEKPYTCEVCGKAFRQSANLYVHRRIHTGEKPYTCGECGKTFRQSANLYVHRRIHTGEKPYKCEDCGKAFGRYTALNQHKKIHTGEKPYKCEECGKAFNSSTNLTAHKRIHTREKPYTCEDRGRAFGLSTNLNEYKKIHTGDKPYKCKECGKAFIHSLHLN
In short: as §1

[3] = target: ZNF721 DBD2 (Homo sapiens, UniProt Q8TF20-2 395-923)
Chain of ZNF721 DBD2 (Q8TF20 383-911): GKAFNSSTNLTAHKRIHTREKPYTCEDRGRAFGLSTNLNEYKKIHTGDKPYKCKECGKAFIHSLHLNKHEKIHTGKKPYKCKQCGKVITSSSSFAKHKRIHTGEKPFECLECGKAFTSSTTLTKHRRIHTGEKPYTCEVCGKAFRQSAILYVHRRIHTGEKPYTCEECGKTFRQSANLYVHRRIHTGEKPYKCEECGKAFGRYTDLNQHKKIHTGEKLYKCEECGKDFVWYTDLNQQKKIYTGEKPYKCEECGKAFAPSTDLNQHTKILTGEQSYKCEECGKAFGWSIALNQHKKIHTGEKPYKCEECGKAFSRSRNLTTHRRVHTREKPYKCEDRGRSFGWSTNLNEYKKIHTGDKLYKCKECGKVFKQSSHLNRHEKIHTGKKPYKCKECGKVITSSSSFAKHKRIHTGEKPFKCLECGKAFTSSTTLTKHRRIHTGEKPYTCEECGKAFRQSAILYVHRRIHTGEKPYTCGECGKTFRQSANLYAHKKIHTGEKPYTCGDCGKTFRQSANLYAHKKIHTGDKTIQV
In short: as §1

Sequence	binding signal [1]	binding signal [2]	binding signal [3]
CCCCCCCACC	0.358 relative 10-mer count	0.0144 relative 10-mer count	0.00791 relative 10-mer count
CCCCACCCGC	0.186 relative 10-mer count	0.00651 relative 10-mer count	0.003 relative 10-mer count
CTTCATACTC	0.167 relative 10-mer count	0.271 relative 10-mer count	0.00132 relative 10-mer count
AAGCTGCACC	0.143 relative 10-mer count	0.0827 relative 10-mer count	0.0024 relative 10-mer count
CCACCCACCA	0.237 relative 10-mer count	0.00977 relative 10-mer count	0.00791 relative 10-mer count
AAAAAAGCAG	0.862 relative 10-mer count	0.0227 relative 10-mer count	0.588 relative 10-mer count
CACGCCCACC	0.123 relative 10-mer count	0.00518 relative 10-mer count	0.00947 relative 10-mer count
AGCATACCCC	0.144 relative 10-mer count	0.0115 relative 10-mer count	0.146 relative 10-mer count
GTGGTGGGGA	0.14 relative 10-mer count	0.00674 relative 10-mer count	0.00443 relative 10-mer count
CACCGTCCCC	0.111 relative 10-mer count	0.0039 relative 10-mer count	0.00252 relative 10-mer count
AAGAAAAAAG	0.166 relative 10-mer count	0.0407 relative 10-mer count	0.0319 relative 10-mer count
CCCCCCACCA	0.231 relative 10-mer count	0.00904 relative 10-mer count	0.00863 relative 10-mer count
CACCGCCCCA	0.107 relative 10-mer count	0.00404 relative 10-mer count	0.0024 relative 10-mer count
CCCACCCGAC	0.114 relative 10-mer count	0.00449 relative 10-mer count	0.00479 relative 10-mer count
AAAAGCATAC	0.149 relative 10-mer count	0.0247 relative 10-mer count	0.039 relative 10-mer count
TGGGTATGAA	0.14 relative 10-mer count	0.192 relative 10-mer count	0.00108 relative 10-mer count
CCGTCCCCCC	0.15 relative 10-mer count	0.00693 relative 10-mer count	0.00192 relative 10-mer count
AGGGGGAGGG	0.145 relative 10-mer count	0.00752 relative 10-mer count	0.00515 relative 10-mer count
CCCACCCCAA	0.151 relative 10-mer count	0.00642 relative 10-mer count	0.00575 relative 10-mer count
CCCACCCACA	0.171 relative 10-mer count	0.00688 relative 10-mer count	0.00959 relative 10-mer count

Sequence	binding signal [1]	binding signal [2]	binding signal [3]
GCCCCACCCC	0.216 relative 10-mer count	0.00775 relative 10-mer count	0.00599 relative 10-mer count
AGGATACCCT	0.106 relative 10-mer count	0.00527 relative 10-mer count	0.171 relative 10-mer count
CCACCCTCCC	0.246 relative 10-mer count	0.0111 relative 10-mer count	0.00467 relative 10-mer count
ACCACCCCCA	0.142 relative 10-mer count	0.00505 relative 10-mer count	0.00204 relative 10-mer count
AAAAAAGCTC	0.21 relative 10-mer count	0.0749 relative 10-mer count	0.00515 relative 10-mer count
GCCCCGCCCC	0.124 relative 10-mer count	0.00436 relative 10-mer count	0.00156 relative 10-mer count
CCCCCTCCTC	0.116 relative 10-mer count	0.00459 relative 10-mer count	0.00395 relative 10-mer count
AAGTGTATCC	0.292 relative 10-mer count	0.241 relative 10-mer count	0.00503 relative 10-mer count
CCACGCCCCC	0.187 relative 10-mer count	0.00605 relative 10-mer count	0.0024 relative 10-mer count
CCTCGCCCCC	0.123 relative 10-mer count	0.00592 relative 10-mer count	0.00144 relative 10-mer count
AGCGTCTCCA	0.271 relative 10-mer count	0.0472 relative 10-mer count	0.388 relative 10-mer count
CAGCATCCCC	0.143 relative 10-mer count	0.00165 relative 10-mer count	0.154 relative 10-mer count
CCACCCCACC	0.411 relative 10-mer count	0.0178 relative 10-mer count	0.00731 relative 10-mer count
CCCACCTCCC	0.339 relative 10-mer count	0.017 relative 10-mer count	0.00551 relative 10-mer count
AGCATCTCCA	0.132 relative 10-mer count	0.0129 relative 10-mer count	0.121 relative 10-mer count
CCCCCCCTCC	0.208 relative 10-mer count	0.00982 relative 10-mer count	0.00336 relative 10-mer count
CGCCCCACCC	0.236 relative 10-mer count	0.00844 relative 10-mer count	0.00312 relative 10-mer count
GGAGGGGGGA	0.131 relative 10-mer count	0.00601 relative 10-mer count	0.00336 relative 10-mer count
CCCCACCACA	0.148 relative 10-mer count	0.00505 relative 10-mer count	0.00527 relative 10-mer count
